Laboratory results as given in PubChem BioAssay.
Active and inactive are the calls of the source.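 The calls were made as follows: active = inhibition above the hit cutoff set in the earlier primary screen (cut at about 27% in these data); inactive = the rest.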

What follows are molecules tested against Protein phosphatase methylesterase 1 (Homo sapiens) (UniProt Q9Y570) (assay: PME-1 inhibitor activity retest, confirmation, biochemical, fluorescence polarization, FP-Rh probe, triplicate (AID 2171;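 also: 0% = enzyme with DMSO and 100% = wells lacking PME-1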)). Conditions: recombinant PME-1, FP-Rh probe fluorescence polarization; at 5.9 µM; active compounds read high.
Sequence of Protein phosphatase methylesterase 1 (Homo sapiens) (Q9Y570 whole entry, looked up): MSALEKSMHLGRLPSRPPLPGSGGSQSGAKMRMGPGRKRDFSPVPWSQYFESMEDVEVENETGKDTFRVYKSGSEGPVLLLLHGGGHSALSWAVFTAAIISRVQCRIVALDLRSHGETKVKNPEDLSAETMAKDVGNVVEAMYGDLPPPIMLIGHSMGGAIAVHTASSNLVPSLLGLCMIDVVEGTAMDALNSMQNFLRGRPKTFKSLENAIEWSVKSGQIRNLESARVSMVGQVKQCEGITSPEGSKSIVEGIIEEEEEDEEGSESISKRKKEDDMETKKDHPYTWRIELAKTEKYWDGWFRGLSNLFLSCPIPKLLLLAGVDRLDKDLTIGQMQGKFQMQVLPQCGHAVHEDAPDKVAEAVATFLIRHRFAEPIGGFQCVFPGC

Structure (SMILES) | inhibition
COc1ccccc1-c1sc2ccccc2c1-c1ccc(C(C)=O)cc1 | -9.37% (inactive)
COc1ccc(S(=O)(=O)N2CCCCCC2)cc1NC(=O)Cc1cc(OC)c(OC)c(OC)c1 | 64% (active)
CC1Oc2ccccc2C=C1/C=N/Nc1ccc(C(=O)O)cc1 (stereo not given) | 34.8% (active)
Cc1c(O)ccc(/C=N/Nc2nc(-c3cccnc3)nc3ccccc23)c1O | 48.8% (active)
COc1cc(/C=C/c2ccc3cccc(O)c3n2)ccc1O | 53.6% (active)
Oc1c(Br)cc(Br)c(/C=N/n2c(-c3ccccc3)n[nH]c2=S)c1Br | 45.5% (active)
CS(=O)(=O)N1N=C(c2ccccc2)CC1c1ccc2c(c1)OCO2 (stereo not given) | -54.8% (inactive)
Cc1ccc(C(=O)N/N=C/c2ccc(-c3ccc(Br)cc3[N+](=O)[O-])o2)o1 | 33.1% (active)
Cc1cc2c(N)cccc2nn1 | 7.9% (inactive)
C=C(C)COc1ccc(-c2[nH]ncc2-c2ccc(OC)c(OC)c2)c(O)c1 | 22.1% (inactive)
O=[N+]([O-])c1ccccc1/C=C/C=N/Nc1ccc(S(=O)(=O)Nc2ccc(Cl)cc2)cc1[N+](=O)[O-] | 14.2% (inactive)
Nc1nonc1-n1nnc(C(=O)N/N=C/c2c[nH]c3ccccc23)c1-c1ccccc1 | 25.4% (inactive)
Cc1[nH]c2ccccc2c1N=Nc1ccccc1C(=O)O | 20.8% (inactive)
COc1ccc(NC(C(=O)Nc2cccc(C(C)=O)c2)c2ccccc2)cc1 (stereo not given) | 36% (active)
CC#CCN1c2ccccc2[C@]23C[C@@H](C(=O)OC)N(C(=O)c4cc(C)oc4C)C2=NC(C(=O)OC)=C(C(=O)OC)[C@H]13 | 29.6% (active)
COc1ccc(/C=N/Nc2cc(C)nc(-n3nc(C)cc3C)n2)c(OC)c1 | 41.6% (active)
CCn1cc(C(=O)NCCCN2CC(C)CC(C)C2)c(=O)c2cc(S(=O)(=O)N(C)C3CCCCC3)ccc21 (stereo not given) | 35.6% (active)
O=[N+]([O-])c1cc(Br)c(O)c(/C=N/Nc2nnnn2-c2cccc3ccccc23)c1 | 43.7% (active)
O=C1c2cccc3c(N4CCCCC4)ccc(c23)C(=O)N1c1cccc(O)c1 | -13.8% (inactive)
N#CCN(CC#N)C(=O)C1c2ccccc2Oc2ccccc21 | 0.3% (inactive)

Structure (SMILES) | inhibition
O=[N+]([O-])c1cccc(N/N=C/c2cccc(O)c2O)c1 | 32.9% (active)
Nc1ccc(Nc2nc3ccccc3[nH]2)cc1 | 43.7% (active)
CCc1ccc2nc(SCC(=O)N3CC(=O)Nc4ccccc43)c(C#N)cc2c1 | 15.3% (inactive)
O=C(N/N=C/c1ccc(O)c(O)c1)c1ccc(CSc2cccc3cccnc23)cc1 | -3.59% (inactive)
CCc1ccc(CNc2ccc(O)cc2)cc1 | 7.5% (inactive)
Oc1[nH]c2ccccc2c1N=Nc1nc2ccccc2s1 | 14.1% (inactive)
Cc1cc(C)c(C#N)c(SCc2nc3ccccc3[nH]2)n1 | 11.9% (inactive)
CCOC(=O)N1CC=C2C(C#N)=C(N)C(C#N)(C#N)[C@H](c3ccc(OC(C)C)c(OCC)c3)[C@H]2C1 | 41.6% (active)
COc1ccc(N=Nc2nc(-c3ccccc3)c(-c3ccccc3)[nH]2)cc1 | 10.8% (inactive)
Oc1ccc(-c2cnc(-c3ccc(O)cc3)nc2)cc1 | 16.1% (inactive)
C=CCc1cccc(/C=N/NC(=O)CNc2cccc3ccccc23)c1O | 17.8% (inactive)
CC(C)=CCc1cc2c(=O)c3c(O)c4c(cc3oc2c(O)c1O)OC(C)C4(C)C (stereo not given) | -51.2% (inactive)
Cc1ccc(Nc2c([N+](=O)[O-])ccc3c2=NC2(CCCCC2)N=3)cc1 | 44.3% (active)
CN1C(=O)NC(c2ccccc2[N+](=O)[O-])C2=C1CCCC2=O (stereo not given) | 51.5% (active)
N#CCCN(CCC#N)C(=O)C1c2ccccc2Oc2ccccc21 | -4.23% (inactive)
N#CC/C(N)=N/Nc1nc2ccccc2nc1Cc1ccccc1 | -1.36% (inactive)
CCn1cc(C(=O)NCCCN2CCCC(C)C2)c(=O)c2cc(S(=O)(=O)N(C)C3CCCCC3)ccc21 (stereo not given) | 45.2% (active)
CC1=CN2C(=N)/C(=C/c3ccc([N+](=O)[O-])o3)C(=O)N=C2S1 | -6.58% (inactive)
O=C(NNc1c2ccccc2nc2ccccc12)c1cccc(O)c1 | 36% (active)
Cc1cc(N/N=C/c2ccc(O)cc2O)nc(-c2ccccc2O)n1 | 39.8% (active)
